Assay [1] can be described thus: NCI Yeast Anticancer Drug Screen. Data for the rad50 strain (AID 155).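 Also: 0% = growth of vehicle-only cultures of the same strain.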 To be noted: S. cerevisiae rad50 strain growth inhibition, hits give high values. The method, boiled down: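 DNA repair mutant yeast, compound exposure, growth read-out; inhibition is taken relative to vehicle.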
Assay [2] is described as follows: NCI Yeast Anticancer Drug Screen. Data for the mec2-1 strain (AID 157). To be noted: S. cerevisiae mec2-1 strain, hits give high values. The method, boiled down: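 Strain: mec2-1 (DNA repair/cell cycle alteration). Compound exposure, then growth measured; inhibition expressed relative to vehicle.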
Assay [3] in a line: NCI Yeast Anticancer Drug Screen. Data for the sgs1 mgt1 strain (AID 161).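 Also: 0% = growth of cultures given vehicle only.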 The settings on record: S. cerevisiae sgs1 mgt1 strain, hits give high values. An outline of the steps: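 Genetically altered yeast, compound exposure, growth inhibition relative to vehicle.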
The nature of assay [4]: NCI Yeast Anticancer Drug Screen. Data for the cln2 rad14 strain (AID 165).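 Also: 0% = growth equal to vehicle treated cultures.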 To be noted: S. cerevisiae cln2 rad14 strain, hits give high values. An outline of the steps:
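Compounds are applied to the cln2 rad14 yeast strain, and growth is then compared with that of vehicle-treated cultures to give inhibition.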

A short description of assay [5]: NCI Yeast Anticancer Drug Screen. Data for the bub3 strain (AID 167). The settings on record: S. cerevisiae bub3 mutant strain, hits give high values. The method, boiled down: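 In this screen, a yeast mutant lacking normal mitotic checkpoint function is challenged with compound. Relative growth versus vehicle gives the inhibition value.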
Assay [6] can be described thus: NCI Yeast Anticancer Drug Screen. Data for the mlh1 rad18 strain (AID 175). To be noted: S. cerevisiae mlh1 rad18 strain growth inhibition, hits give high values. The method, boiled down: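 Read-out is yeast growth inhibition, calculated against vehicle-only controls. The compound was applied to a strain engineered with DNA damage repair alterations.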
Setting [7] is: at 5.0 µM (retest, dose inferred, filed as 0.5).
[8] abbreviates: at 50.0 µM (retest, dose inferred, filed as 5.0).

Our source for the growth inhibition values is PubChem BioAssay (NCI).

The panel holds about 79,000 compounds, 15% with a hit somewhere; the sample as a whole holds those more often. Unmarked numbers belong to inactive results. The source made the active and inactive calls. Rule as the data show it: active = growth inhibition above about 70%; inactive = the rest.

For the compound `O=C1NC(c2ccccc2)(c2cccs2)C(=O)N1C1c2ccccc2Oc2ccccc21` (stereo not given), the growth inhibition in assay [1] (setting [7]) is 0%; in assay [1] (setting [8]), 87% (active); in assay [1] (at 50.0 µM) it was 90.3% (active); in assay [2] (setting [7]), -11%; in assay [2] (setting [8]) it was 92% (active); in assay [2] (at 50.0 µM) it was 84.7% (active). The growth inhibition in assay [3] (setting [7]) is -18%; in assay [3] (setting [8]), 92% (active); in assay [3] (at 50.0 µM) it was 91% (active); in assay [4] (setting [7]), -7%; in assay [4] (setting [8]), 84% (active); in assay [4] (at 50.0 µM), 84.2% (active). In addition, the growth inhibition in assay [5] (setting [7]) was -5%; in assay [5] (setting [8]) it was 91% (active); in assay [5] (at 50.0 µM), 86.8% (active); in assay [6] (setting [7]) it was 21%; in assay [6] (setting [8]) it was 87% (active); in assay [6] (at 50.0 µM), 87.4% (active).

As to `C/C(=N\NC(=S)N1CCN(C2CCCCCC2)CC1)c1ccccn1`, the growth inhibition was -4% in assay [1] (setting [7]); 99% (active) in assay [1] (setting [8]); 50.5% in assay [1] (at 50.0 µM); -6% in assay [2] (setting [7]); 99% (active) in assay [2] (setting [8]); 65.3% in assay [2] (at 50.0 µM). For the same compound, the growth inhibition in assay [3] (setting [7]) was -4%; in assay [3] (setting [8]), 99% (active); in assay [3] (at 50.0 µM) it was 26.1%; in assay [4] (setting [7]) it was 8%; in assay [4] (setting [8]) it was 99% (active); in assay [4] (at 50.0 µM), 42%. Besides, the growth inhibition was -17% in assay [5] (setting [7]); 99% (active) in assay [5] (setting [8]); 19.4% in assay [5] (at 50.0 µM); 14% in assay [6] (setting [7]); 99% (active) in assay [6] (setting [8]); 40% in assay [6] (at 50.0 µM).

As for `C[CH2][Ge]([CH2]C)[CH2]C.C[CH2][Ge]([Cl])[CH2]C.C[CH2][Ge][CH2]C`, the growth inhibition is 19% in assay [1] (setting [7]); 96% (active) in assay [1] (setting [8]); 98% (active) in assay [1] (at 50.0 µM); 15% in assay [2] (setting [7]); 98% (active) in assay [2] (setting [8]); 98.6% (active) in assay [2] (at 50.0 µM). For the same compound, the growth inhibition was 23% in assay [3] (setting [7]); 96% (active) in assay [3] (setting [8]); 98.1% (active) in assay [3] (at 50.0 µM); 8% in assay [4] (setting [7]); 94% (active) in assay [4] (setting [8]); 97% (active) in assay [4] (at 50.0 µM). Moreover, the growth inhibition in assay [5] (setting [7]) was 17%; in assay [5] (setting [8]) it was 96% (active); in assay [5] (at 50.0 µM), 98.2% (active); in assay [6] (setting [7]) it was 12%; in assay [6] (setting [8]) it was 95% (active); in assay [6] (at 50.0 µM), 98.2% (active).

As to `O=c1ccnc(Sc2ccc([N+](=O)[O-])cc2[N+](=O)[O-])[nH]1`, the growth inhibition in assay [1] (setting [7]) was 16%; in assay [1] (setting [8]), 94% (active); in assay [1] (at 50.0 µM), 47.2%; in assay [2] (setting [7]) it was 8%; in assay [2] (setting [8]), 94% (active); in assay [2] (at 50.0 µM), 54.6%. Besides, the growth inhibition was 2% in assay [3] (setting [7]); 87% (active) in assay [3] (setting [8]); 84% (active) in assay [3] (at 50.0 µM); 1% in assay [4] (setting [7]); 74% (active) in assay [4] (setting [8]); 59.1% in assay [4] (at 50.0 µM). For the same compound, the growth inhibition is -1% in assay [5] (setting [7]); 92% (active) in assay [5] (setting [8]); 52.5% in assay [5] (at 50.0 µM); 2% in assay [6] (setting [7]); 93% (active) in assay [6] (setting [8]); 49.6% in assay [6] (at 50.0 µM).

As to `CCN(CC)C(=O)N1CCN(c2cccc(Cl)c2)CC1`, the growth inhibition in assay [1] (setting [7]) is 4%; in assay [1] (setting [8]), 58%; in assay [1] (at 50.0 µM), 74% (active); in assay [2] (setting [7]) it was 0%; in assay [2] (setting [8]), 84% (active); in assay [2] (at 50.0 µM), 91.2% (active). Besides, the growth inhibition in assay [3] (setting [7]) was 5%; in assay [3] (setting [8]) it was 85% (active); in assay [3] (at 50.0 µM), 90.2% (active); in assay [4] (setting [7]), 1%; in assay [4] (setting [8]) it was 50%; in assay [4] (at 50.0 µM), 93% (active). Also, the growth inhibition was 4% in assay [5] (setting [7]); 73% (active) in assay [5] (setting [8]); 85.7% (active) in assay [5] (at 50.0 µM); 2% in assay [6] (setting [7]); 76% (active) in assay [6] (setting [8]); 90.6% (active) in assay [6] (at 50.0 µM).

In the case of `COc1cccc(C2c3cc4c(cc3OC(O)C2C)OCO4)c1O` (stereo not given), the growth inhibition in assay [1] (setting [7]) is -10%; in assay [1] (setting [8]), 8%; in assay [1] (at 50.0 µM), 13.6%; in assay [2] (setting [7]), -5%; in assay [2] (setting [8]), 23%; in assay [2] (at 50.0 µM), 11.5%. Further, the growth inhibition is 1% in assay [3] (setting [7]); 24% in assay [3] (setting [8]); -6.55% in assay [3] (at 50.0 µM); 7% in assay [4] (setting [7]); 4% in assay [4] (setting [8]); 12.6% in assay [4] (at 50.0 µM). For the same compound, the growth inhibition was -4% in assay [5] (setting [7]); 27% in assay [5] (setting [8]); 34.1% in assay [5] (at 50.0 µM); -7% in assay [6] (setting [7]); 30% in assay [6] (setting [8]); 58% in assay [6] (at 50.0 µM).

`CCOC(=O)C(N=Nc1ccc(Br)c(C)c1)C(C)=O` (stereo not given): the growth inhibition is -4% in assay [1] (setting [7]); 81% (active) in assay [1] (setting [8]); 92.2% (active) in assay [1] (at 50.0 µM); -7% in assay [2] (setting [7]); 27% in assay [2] (setting [8]); 84.1% (active) in assay [2] (at 50.0 µM). The growth inhibition was 1% in assay [3] (setting [7]); 92% (active) in assay [3] (setting [8]); 98% (active) in assay [3] (at 50.0 µM); 11% in assay [4] (setting [7]); 50% in assay [4] (setting [8]); 76.8% (active) in assay [4] (at 50.0 µM). The growth inhibition was -6% in assay [5] (setting [7]); 64% in assay [5] (setting [8]); 88% (active) in assay [5] (at 50.0 µM); 4% in assay [6] (setting [7]); 88% (active) in assay [6] (setting [8]); 97.5% (active) in assay [6] (at 50.0 µM).

As to `CC(=O)c1sc(Nc2ccc(Cl)c(Cl)c2)nc1C`, the growth inhibition in assay [1] (setting [7]) is 8%; in assay [1] (setting [8]), 35%; in assay [1] (at 50.0 µM), 95% (active); in assay [2] (setting [7]), 4%; in assay [2] (setting [8]) it was 19%; in assay [2] (at 50.0 µM) it was 81% (active). In addition, the growth inhibition in assay [3] (setting [7]) was 27%; in assay [3] (setting [8]), 22%; in assay [3] (at 50.0 µM), 97% (active); in assay [4] (setting [7]), 1%; in assay [4] (setting [8]) it was 35%; in assay [4] (at 50.0 µM), 91.2% (active). Besides, the growth inhibition in assay [5] (setting [7]) was 1%; in assay [5] (setting [8]) it was 56%; in assay [5] (at 50.0 µM), 81.8% (active); in assay [6] (setting [7]), 15%; in assay [6] (setting [8]), 47%; in assay [6] (at 50.0 µM) it was 93.2% (active).

`Cc1ccccc1C1SCc2nc3ccccc3n21` (stereo not given): the growth inhibition is -9% in assay [1] (setting [7]); -7% in assay [1] (setting [8]); -17.1% in assay [1] (at 50.0 µM); -3% in assay [2] (setting [7]); -4% in assay [2] (setting [8]); 8.3% in assay [2] (at 50.0 µM). Further, the growth inhibition in assay [3] (setting [7]) was -5%; in assay [3] (setting [8]) it was 1%; in assay [3] (at 50.0 µM) it was 14.7%; in assay [4] (setting [7]), -13%; in assay [4] (setting [8]) it was -20%; in assay [4] (at 50.0 µM), 75.3% (active). For the same compound, the growth inhibition in assay [5] (setting [7]) is -4%; in assay [5] (setting [8]), -1%; in assay [5] (at 50.0 µM), -6.4%; in assay [6] (setting [7]), -9%; in assay [6] (setting [8]), -9%; in assay [6] (at 50.0 µM), -25.1%.

With `Cc1ccc2c(c1)[n+]([O-])c(N)n[n+]2[O-]`, the growth inhibition in assay [1] (setting [7]) was 21%; in assay [1] (setting [8]), 61%; in assay [1] (at 50.0 µM), 75.7% (active); in assay [2] (setting [7]) it was 1%; in assay [2] (setting [8]), 35%; in assay [2] (at 50.0 µM), 48.4%. For the same compound, the growth inhibition in assay [3] (setting [7]) was 17%; in assay [3] (setting [8]), 43%; in assay [3] (at 50.0 µM), 57.1%; in assay [4] (setting [7]), 11%; in assay [4] (setting [8]) it was 47%; in assay [4] (at 50.0 µM) it was 40.2%. Moreover, the growth inhibition is -7% in assay [5] (setting [7]); 36% in assay [5] (setting [8]); 43.1% in assay [5] (at 50.0 µM); 20% in assay [6] (setting [7]); 64% in assay [6] (setting [8]); 50.6% in assay [6] (at 50.0 µM).
